Screening results: PubChem, National Center for Advancing Translational Sciences (NCATS)
Sm TGR block = inhibitors of Schistosoma mansoni thioredoxin glutathione reductase; purified TGR, DTNB reduction, TNB absorbance 405 nm; AID 485364; 360,000 tested, 3% active; Q962Y6; Potency, µM (doses to about 114 µM), hits mostly inhibitors; active = well fitted inhibition curve with a large enough effect; inconclusive = small, poorly fitted or top-dose-only effect; inactive = no such curve, though single readings can be large or run the other way; also: nearly all actives have a fitted effect of over 60% in size
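Kinetic colorimetric format: TGR-catalysed, NADPH-driven DTNB reduction monitored via TNB absorbance. Enzyme dispensed at 20 nM; compound exposure 15 min at room temperature before reaction start.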
SARS PLP yeast = SARS-CoV PLP inhibition in yeast | S. cerevisiae expressing SARS-CoV PLpro, growth rescue | Potency, µM (top dose mostly 32.9 µM), actives largely listed as activators | 330,000 tested, 0.19% active; calls by dose curve; also: nearly all actives have a fitted effect of over 55% in size
Each line names hits and unclear results; the compound was inactive in the other large screens. A selection: hits, their analogues and other compounds. The true share with any hit is near 3%.

COC(=O)c1cc2oc3ccccc3c2n1Cc1nc(-c2cccc(C)c2)oc1C	none (no result: SARS PLP yeast)
CN(C)c1ccc(-c2nc(-c3cccs3)c(-c3cccs3)[nH]2)cc1	none (no result: SARS PLP yeast)
CCCCn1c(NCc2ccc3c(c2)OCO3)nc2ccccc21	none
CCC(C(=O)NCc1cc(OC)ccc1OC)n1nc(C)c2sc3ccccc3c2c1=O (centres undefined)	none (no result: SARS PLP yeast)
Cc1cc(O)c(C(c2ccccc2)N2CCN(c3ccc(F)cc3)CC2)c(=O)n1Cc1ccco1 (centres undefined)	Sm TGR block 3.55µM (no result: SARS PLP yeast)
COc1ccc(C(=O)Oc2cc(C)c(CN3CCOCC3)cc2C)cc1OC	Sm TGR block 40µM
COc1ccc(-c2cc(C(=O)NCCN3CCOCC3)c3ccccc3n2)cc1	none
Cc1cc(C(=O)CN2CCCCC2)c(C)n1-c1ccc(F)cc1	none
Cc1[nH]c2ccccc2c(=O)c1C(=O)/C=C/c1ccccc1	Sm TGR block 32µM
CC(=O)c1cccc(NC(=O)CC2S/C(=N/N=C3CCCCCC3)NC2=O)c1 (centres undefined)	none
CN(Cc1ccon1)C(=O)CC1C(=O)NCCN1Cc1ccc(Cl)c(F)c1 (centres undefined)	Sm TGR block 35.5µM
COc1cc(/C=C2/C(=O)NC(=O)N(c3ccc(C)cc3)C2=O)cc(OC)c1OC	Sm TGR block inconclusive
COC(=O)CN1C(=O)[C@H]2[C@@H](c3ccc(C)o3)N3C(=O)CN(CC4CC4)C(=O)[C@@]3(C)[C@H]2C1=O	Sm TGR block 16µM
O=S(=O)(c1ccccc1)c1nc(-c2ccco2)oc1NCc1ccco1	Sm TGR block 35.5µM
Cc1cc(C(=O)CCl)c(C)n1-c1ccon1	Sm TGR block 11µM, SARS PLP yeast inconclusive
COC/C=C/C1=CC2=CC(=O)C(C)(OC(=O)c3cnc4ccccc4n3)C(=O)C2=CN1Cc1ccc(OC)cc1 (centres undefined)	Sm TGR block 16µM
CCc1ccc(NC2CC(=O)N(CCc3ccc(OC)c(OC)c3)C2=O)cc1 (centres undefined)	Sm TGR block 14µM
CCOC(=O)Nc1ccc2c(c1)nc1n2CCN(CCOC)C1	none
O=C(NCc1cccnc1)C1CCN(Cc2cc3ccccc3n2Cc2cccc(Cl)c2)CC1	none (no result: SARS PLP yeast)
CCOC(=O)N1CCC(NC(=O)c2cnn(-c3ccc(C)cc3)c2-n2cccc2)CC1	none (no result: SARS PLP yeast)
NCCSC1CC(=O)N(c2ccc(Cl)c(Cl)c2)C1=O (centres undefined)	Sm TGR block 63µM
CN(Cc1ccccc1)C(=O)CSc1nc2ccsc2c(=O)n1-c1ccc(F)cc1	none (no result: SARS PLP yeast)
CCNC(=O)NC(=O)C(C)N1C(=O)NC(c2ccccc2)(c2ccccc2)C1=O (centres undefined)	none
Cc1[nH]c2ccccc2c1C(c1ccncc1)N1CCN(c2ccccc2F)CC1 (centres undefined)	Sm TGR block 3.55µM
Cc1oc(-c2ccc(Cl)cc2)nc1CS(=O)CC(=O)NC(C)c1ccccc1 (centres undefined)	Sm TGR block 8.9µM
Cc1nnc(SCC(=O)N2CC(=O)Nc3ccccc32)n1C	none
COc1cc(NS(=O)(=O)c2ccc(NC(=O)c3ccc(Cl)cc3Cl)cc2)nc(OC)n1	none (no result: SARS PLP yeast)
CCOc1ccccc1NC(=O)C(C)Sc1nc2c(c(=O)[nH]1)CCCC2 (centres undefined)	none (no result: SARS PLP yeast)
CCOc1ccc2oc(C(=O)N(C)CCc3ccc(OC)c(OC)c3)c(C)c2c1	none
O=C(NCc1cccc(Cl)c1)NCc1noc2ccccc12	none (no result: SARS PLP yeast)
O=c1cc(CSc2nnc(NC3CCCCC3)s2)nc2sccn12	none
COc1cc(OC)cc(C(=O)NCCc2csc(-c3cccc(C)c3)n2)c1	none (no result: SARS PLP yeast)
Cc1[nH]c2ccccc2c1/C=C/C(=O)c1ccccc1	none
COc1cccc(CNC(=O)c2ccc(Cn3c(SCc4ccccc4)nc4cccnc43)cc2)c1	none (no result: SARS PLP yeast)
CCCCOc1ccc(S(=O)(=O)Nc2ccc(-c3ccc(N4CCCCC4)nn3)cc2)cc1	none (no result: SARS PLP yeast)
Cc1cccc(N2CCN(C(=O)CN3CCOc4ccccc43)CC2C)c1 (centres undefined)	none
COc1cc(NC2c3ncccc3C(=O)N2Cc2ccco2)cc(OC)c1OC (centres undefined)	Sm TGR block inconclusive
Cc1ccc(C(=O)N2CCN(c3cc4c(cc3[N+](=O)[O-])n(C)c(=O)n4C)CC2)cc1	SARS PLP yeast 8.9µM
Cc1nc2nc(SCC(=O)Nc3cccc(Cl)c3)nn2c(C)c1Cc1ccccc1	none (no result: SARS PLP yeast)
O=C1CCCc2[nH]c(=O)c(-c3nc(-c4cccc([N+](=O)[O-])c4)cs3)cc21	none (no result: SARS PLP yeast)
COC(=O)C1=C(C)NC(=O)/C1=C\c1cc(C)n(-c2ccccc2)c1C	Sm TGR block 28µM
COc1ccc(CCN(C)C(=O)COC(=O)/C=C/c2ccc(C)o2)cc1OC	Sm TGR block 16µM
CCOc1cc(C2c3c(n[nH]c3C)C(=O)N2c2ccc(C)cc2)ccc1O (centres undefined)	Sm TGR block 18µM
COc1ccc(N2C(=O)/C(=C/c3ccc(C)o3)C(=O)NC2=S)c(OC)c1	Sm TGR block 1.3µM
CCOc1ccccc1NC(=O)Cn1c(=O)n(C(C)C)c(=O)c2oc3ccccc3c21	none (no result: SARS PLP yeast)
Cc1ccc(NC(=O)c2ccc3c(c2)NC(=O)c2ccccc2S3)c(Cl)c1	none (no result: SARS PLP yeast)
COCCOC1CCN(C(=O)c2cc(COc3ccc(-n4cncn4)cc3)on2)CC1	Sm TGR block inconclusive
O=C(c1ccc(Br)o1)N1CCN(c2ccccn2)CC1	none
O=C(Nc1ccc(Cl)cc1Cl)c1cc(S(=O)(=O)N2CCc3ccccc32)ccc1F	none (no result: SARS PLP yeast)
CC(C)c1ccc(/C=C/C(=O)Nc2nn[nH]n2)cc1	none
O=Cc1ccc(O)cc1O	none
Cc1ccc(-c2cc(C(=O)NCCN3CCOCC3)c3ccccc3n2)o1	Sm TGR block 45µM
COc1ccc(NC(=O)Nc2cccs2)cn1	Sm TGR block 12.6µM
CCCn1c(=O)c2sccc2n2c(CCCC(=O)Nc3ccc(Oc4ccccc4)cc3)nnc12	none (no result: SARS PLP yeast)
COc1ccc(C(C[N+](=O)[O-])c2c(C)[nH]n(-c3ccccc3)c2=O)cc1 (centres undefined)	Sm TGR block 18µM
CCc1nc(SCc2cc(=O)c3cc(C)ccc3[nH]2)n[nH]1	none (no result: SARS PLP yeast)
O=C(CN1CCCCC1CO)c1ccc(OC(F)F)cc1 (centres undefined)	none
Cc1cc2cc(C(c3nnnn3CC3CCCO3)N3CCCc4ccccc43)c(=O)[nH]c2cc1C (centres undefined)	Sm TGR block inconclusive
Cc1cc(/C=C2/C(=O)NC(=O)N(C)C2=O)c(C)n1-c1ccccc1	none (no result: Sm TGR block)
O=C(CSc1nnc(-c2cccnc2)n1Cc1ccco1)c1ccccc1	none
CCN(CC)C(=O)C(Oc1ccc(C)nc1[N+](=O)[O-])c1ccccc1 (centres undefined)	none
O=C(COc1ccc(F)cc1)Nc1ccccc1OCc1cc(=O)n2ccccc2n1	none (no result: SARS PLP yeast)
COc1ccccc1Nc1ccc([N+](=O)[O-])cc1N	none
COc1cccc(C2CC(=O)Nc3c2c(=O)nc2c(C)cccn32)c1OC (centres undefined)	none (no result: SARS PLP yeast)
CC1=NN=C(c2ccccc2)C(c2c[nH]c3ccccc23)N1O (centres undefined)	none
C=CCN(CC=C)C(=S)NC(=O)/C=C/c1ccc(C)cc1	SARS PLP yeast inconclusive
CCOc1ccc(N2C(=O)CC(NCCNc3ccc([N+](=O)[O-])cn3)C2=O)cc1 (centres undefined)	Sm TGR block 7.1µM
Cc1ccc(NC(=O)c2ccc3snnc3c2)cc1Cl	none (no result: SARS PLP yeast)
Cc1cc(O)c(C(c2ccc(F)cc2)N2CCN(c3ccccc3)CC2)c(=O)n1Cc1ccco1 (centres undefined)	Sm TGR block 10µM (no result: SARS PLP yeast)
COc1ccc(NC(=O)CSc2nncn3c2cc2occc23)c(OC)c1	none (no result: SARS PLP yeast)
CC(C)NC(NC(=O)Cc1ccccc1)C(Cl)(Cl)Cl (centres undefined)	none
Cc1nnc(N2CCCC(C(=O)NCCc3ccccc3)C2)c2nn(-c3ccccc3)c(C)c12 (centres undefined)	none (no result: SARS PLP yeast)
